According to PubChem BioAssay AID1347043 (National Center for Advancing Translational Sciences (NCATS), 2019):
The whole screen tested about 76,000 compounds, of which about 1,900 (2.5%) were called active. Inconclusive results (about 5%) are left out. The call rests on the fitted dose curve; in most records, active means well fitted inhibition curve with a large enough effect; inconclusive means small, poorly fitted or top-dose-only effect; inactive means flat fitted curve, though single readings scatter. The sample as a whole holds a higher share of actives than the screen did.

target: Luciferin 4-monooxygenase (Photinus pyralis) (UniProt P08659); experiment: Firefly luciferase inhibition profiling of diverse chemical library using quantitative high-throughput screening; further: nearly all actives have a fitted effect of over 65% in size; settings: purified P. pyralis luciferase, luminescence, biochemical; series mostly up to 115 µM
Sequence (P08659 whole entry, looked up): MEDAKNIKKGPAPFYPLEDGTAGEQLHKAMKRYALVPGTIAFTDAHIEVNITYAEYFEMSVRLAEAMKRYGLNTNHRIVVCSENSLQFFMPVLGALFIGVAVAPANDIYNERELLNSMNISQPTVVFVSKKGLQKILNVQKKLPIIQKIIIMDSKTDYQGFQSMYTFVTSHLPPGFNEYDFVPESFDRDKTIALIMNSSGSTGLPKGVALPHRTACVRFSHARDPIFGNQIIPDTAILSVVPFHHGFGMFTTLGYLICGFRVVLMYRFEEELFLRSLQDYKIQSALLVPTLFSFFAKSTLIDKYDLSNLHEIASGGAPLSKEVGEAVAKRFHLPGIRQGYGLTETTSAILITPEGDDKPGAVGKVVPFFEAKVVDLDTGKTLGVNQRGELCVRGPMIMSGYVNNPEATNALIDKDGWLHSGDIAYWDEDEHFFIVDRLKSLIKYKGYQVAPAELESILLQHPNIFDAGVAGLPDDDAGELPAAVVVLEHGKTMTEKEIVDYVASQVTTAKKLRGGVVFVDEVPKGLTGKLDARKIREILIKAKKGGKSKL
Source text: Firefly (Photinus pyralis) luciferase is one of the most commonly used transcriptional reporters for a number of reasons. It is considered one of the more dynamically responsive reporters - that is, responsive to changes in reporter transcription - as it requires no post-translational modifications and is enzymatically active directly after protein synthesis (Wood, 1998). Additionally, the half-life of the luciferase protein is short relative to other reporter-gene products (Wood, 1995). Whereas reporters with long half-lives potentially allow for increased signal due to accumulation of reporter-gene product, once accumulated in the cell, dynamic changes in reporter-gene expression may be difficult to detect(Fan and Wood, 2007; Almond et al., 2004). It has been shown that wild-type P. pyralis luciferase has a half-life of approximately four hours in mammalian cells (Thompson et al., 1991). Firefly luciferase reporter-gene assays are also generally considered one of the most sensitive assay types (Wood, 1995; Wood, 1998). Although light produced in a bioluminescence reaction is of lower intensity than that produced during fluorescence emission, this is offset by little to no background light inherent to luminescent assays. Thus the luciferase reporter can be expressed at much lower levels than fluorescent proteins while still providing robust signal. However, it was initially observed, in 1991, by Thompson et al., that compounds that resemble the substrates of firefly luciferase (FLuc) can act as competitive inhibitors of the enzyme, and that these compounds, upon interaction with luciferase in the cell, can actually stabilize the protein and increase its half-life. Accumulated intracellular FLuc protein can be measured as an increase in luminescence signal, upon addition of detection reagents (which contain high concentrations of FLuc substrates) commonly used in high-throughput screening. In cell-based reporter gene assays that use FLuc as the reporter gene to quantitate the potential influence of a given compound against the target biology, this apparent increase in luminescence can mistakenly be interpreted as identification of a compound that is active against the target of interest. FLuc inhibitory compounds that stabilize the FLuc protein will give an identical read-out, making it difficult to distinguish compounds that are active against the target from those active against FLuc. In summary, the results generated here constitutes a valuable resource for the scientific community and provides insight on identifying compounds with inhibitory activity for the commonly-used reporter, firefly luciferase. References: -Almond, B., Zdanovsky, A., Zdanovskaia, M., Ma, D., Stecha, P., Paguio, A., Garvin, D., and Wood, K. (2004). Introducing the Rapid Response Reporter Vectors. Promega Notes 87, 18-22. -Fan, F., and Wood, K.V. (2007). Bioluminescent assays for high-throughput screening. Assay Drug Dev Technol 5, 127-136. -Thompson, J.F., Hayes, L.S., and Lloyd, D.B. (1991). Modulation of firefly luciferase stability and impact on studies of gene regulation. Gene 103, 171-177. -Wood, K.V. (1998). The chemistry of bioluminescent reporter assays. Promega Notes 65, 14-20. -Wood, K.V. (1995). Marker proteins for gene expression. Curr Opin Biotechnol 6, 50-58.
Reagents: 50mM Tris acetate, pH 7.5; 10mM Mg acetate; 10uM D-luciferin (Sigma #L9504); 10uM ATP; 0.01% Tween-20; 0.05% BSA; 10nM P. pyralis luciferase (Sigma #L9506) Control compounds used were two known firefly luciferase inhibitors (compounds (2) and (5) in Auld et al., 2010), and DMSO. Assay Summary: Three microliters containing firefly luciferase substrates in buffer (final concentrations: 50mM Tris acetate, pH 7.5, 10mM Mg acetate, 0.01% Tween-20, 0.05% BSA, 10uM D-luciferin, and 10uM ATP) are dispensed into each well of a Greiner white, solid-bottom 1536-well format plate using a flying reagent dispenser (FRD). […]

Potency, active:
OCc1cccc(-c2cc3c(cn2)CN(Cc2ccccc2)CCN3)c1 14.1 µM
Cc1ccc(C(=O)Nc2ccc3c(N4CCCCC4)ncnc3c2)s1 22.4 µM
O=C(Nc1ccccc1)N1CCN2C(=O)N(Cc3ccc(F)cc3)C[C@H]2C1 50.1 µM
O=C(Nc1ccc(Cl)cc1)C1CCN(C(=O)c2ncn3c2COC(c2ccc(F)cc2)C3)CC1 (stereo not given) 22.4 µM
COc1cc(F)ccc1-c1ccc(COc2ccc3c(cnn3CCC(=O)O)c2)cc1 44.7 µM
O=C(c1ccc(-c2ccc(N3CCCCC3)nc2)cc1)N1CCOCC1 35.5 µM
CCCNC(=O)CCC1CCN(C(=O)c2ccc(C)cc2)CC1 31.6 µM
CCC(C)(C)NC(=O)c1cccc2c1CCN2C(=O)Nc1ccc(C)cc1 1.78 µM
COc1ccc(CN2CCOc3nc(-c4cc(F)cc(OC)c4)ncc3C2=O)cc1 28.2 µM
CCCCNC(=O)C1CCN(C(=O)c2nnn3c2COC(c2ccc(C)cc2)C3)CC1 (stereo not given) 28.2 µM
O=C([C@@H]1C[C@@H](O)[C@H](O)[C@@H]2NC(=S)N(c3ccc(OC(F)(F)F)cc3)[C@@H]21)N1CCCCC1 14.1 µM
Cc1nn(-c2ccc(C(C)C)cc2)c(C)c1[C@@H]1C=C[C@@H](NC(=O)Nc2ccccc2)C1 3.55 µM
CCn1cnnc1CC1CCN(C(=O)c2cc(-c3ccc(F)cc3)nc3ccccc23)CC1 14.1 µM
Cc1nn(-c2ccc(C(C)C)cc2)c(C)c1[C@@H]1C=C[C@@H](NC(=S)NCC(C)C)C1 7.08 µM
O=C(NCc1ccccc1)C1CCN(C(=O)c2ncn3c2COC(c2ccccc2)C3)CC1 (stereo not given) 3.16 µM
O=C(Nc1ccc(Cl)cc1)c1nc2c(o1)CCN(Cc1ccsc1)CC2 17.8 µM
c1ccc(CNC[C@H]2Cn3cc(-c4ccccc4)nc3CO2)cc1 63.1 µM
c1cc(N2CCOCC2)ccc1-c1cc(-c2cn[nH]c2)c2cncn2c1 22.4 µM
CN1c2cc(C(=O)Nc3ccccc3)ccc2C(=O)N2CCCCCC21 (stereo not given) 6.31 µM

Potency, inactive:
COc1ccc2[nH]c(C[C@@H]3C[C@@H](C(C)C)[C@H](CNC4CCN(C)CC4)C=C3C)nc2n1
CN1CCCN(c2ccc(C(=O)N3CCC(N4CCOCC4)CC3)cn2)CC1
NC(=O)c1cccc(-c2ncc3c(n2)OCCN(c2cccc(C(F)(F)F)c2)C3=O)c1
Fc1ccc2oc([C@H]3CCN(C4CCOCC4)C3)nc2c1
COc1ccc(C(=O)NCc2nnc3ccc(-c4ccc(C)cc4)nn23)cc1F
CN(C)C[C@@H]1CN(Cc2ccccn2)C[C@H]1NC(=O)c1ccc2cc[nH]c2c1
CC(C)CNC(=O)N1CCCC(c2noc(COc3ccccc3F)n2)C1 (stereo not given)
O=C(Nc1ccccc1)N1CCC2(CC1)CC(Cc1ccccc1)=NO2
O=C(Nc1cccc(Cl)c1)C1CCCN(c2nc3ncccc3o2)C1 (stereo not given)
O=[S+]([O-])(Nc1ccccc1)c1ccc2c(c1)OCCN(CC1CC1)C2
Cc1ccccc1CN1CCOc2cc([S+](=O)([O-])N(C)C)ccc2C1
Cc1ccc(C(=O)N[C@H]2CO[C@H]3[C@@H]2OC[C@@H]3n2nnnc2Oc2ccc(-n3ccnc3)cc2)cc1
COc1ccc(OC)c(S(=O)(=O)N2CCCCCCNC(=O)CC2c2ccccc2)c1 (stereo not given)
CC(=O)N(C1CC1)C1CCOC2(CCN(C(=O)CCc3ccccc3)CC2)C1 (stereo not given)
Cn1cc(CC(=O)N2CCCc3ncc(C(N)=O)cc32)c2ccccc21
COCCNC(=O)[C@@H]1C[C@H](Oc2cccnc2)CN1C(=O)c1ccc(OC)nc1OC
CCC1=C(C(=O)OC)C(c2ccc(C)cc2C)N2C(CC(=O)N3CCOCC3)=CSC2=N1 (stereo not given)
COc1ccc(-c2cc(N3CCC(NC(=O)c4ccc(N(C)C)cc4)C3)n[nH]2)cc1 (stereo not given)
Cc1noc(-c2cccn3c(CNC(=O)c4ccco4)nnc23)n1
COc1ccnc(CN2CCN(C)C3(CCC(=O)N(C)CC3)C2)c1OC (stereo not given)
O=C1NC2(CCN(Cc3ccccc3)C2)OCc2ccccc21 (stereo not given)
CCC(CC)C(=O)N1CCC(N2CCCC(C(=O)NCc3ccccc3)C2)CC1 (stereo not given)
CC(C)c1noc([C@H]2C[C@@H]3C(=O)NCCCCCCN(C(=O)Cc4cccnc4)[C@@H]3C2)n1
COc1ncccc1-c1cc(-c2cn[nH]c2)c2cncn2c1
Cc1cccc(CN2CCc3nc(C(=O)Nc4ccc(Cl)cc4)oc3CC2)c1
Cc1ccc(-c2nc(CNS(=O)(=O)C3CC3)[nH]c2-c2ccccn2)cc1
Cc1ccc(-c2ccc3nnc(CNC(=O)c4ccccn4)n3n2)cc1
COc1ccc(C(=O)NCC(=O)N2CCCCCCNC(=O)CC2c2ccccc2)cn1 (stereo not given)
Cc1c(Cl)cccc1NC(=O)N1C[C@@H](F)C[C@H]1C(=O)N1CCc2ccccc2C1
CC(C)CCN1C(=O)CC[C@]2(C(=O)N3CCN(C)CC3)CCCC[C@@H]12
COc1cc(F)ccc1-c1ccnc2nc(C(C)C)nn12
O=C([C@@H]1C[C@H](Oc2ccccc2)CN1C(=O)CN1CCCCCC1)N1CCCC1
COc1cccc(C(O)c2nc(C(=O)Nc3ccccc3)c(C)o2)c1 (stereo not given)
CNC(=O)[C@@H]1CN(C(=O)c2n[nH]c3ccccc23)C[C@H]1c1n[nH]c(C)n1
COc1ccc(CNC(=O)C[C@@H]2CCNC[C@@H]2Cc2cc(-c3ccc(C(C)(C)C)cc3)on2)cc1OC
CN(C)Cc1nnc(C2CCCN(C(=O)C3(N)CCNCC3)C2)n1C (stereo not given)
NC(=O)c1cccc(-c2ncc3c(n2)OCCN(Cc2ccccc2)C3=O)c1
CCCCCCOC(=O)C1=CN(C)S(=O)(=O)N=C1C
COc1ccc(-c2ccc3ncc(Nc4ccc(C(F)(F)F)cc4)n3n2)cn1
COCc1nc(-c2ccc(NC(=O)Cn3nc4c(cc3=O)CCCC4)cc2)n[nH]1
COc1ccc(C(=O)NCCC2CCN(C(=O)Nc3ccc(F)cc3F)CC2)cc1OC
COc1ccc(-c2noc([C@@H]3CCCN3C(=O)CCCc3ccccc3)n2)cc1OC
CCN1c2cc(C(=O)NC3CCN(Cc4ccccc4)CC3)ccc2C(=O)N2CCCCC21 (stereo not given)
CN1C(=O)CO[C@H]2CN(C(=O)c3ccccc3)C[C@H]21
O=C(Nc1ccc([C@@H](O)[C@H]2COCC(=O)N2Cc2ccccc2F)cc1)C1CCCCC1
COC(=O)[C@@H]1Cc2c([nH]c3ccccc23)[C@H]2C[C@@H](NCCN3CCOCC3)C[C@@H](c3ccccc3)N21
O=C(NCC1CC1)c1nc2c(o1)CCN(CCc1ccccc1)CC2
CC(C)CNc1ccc2nnc(-c3ccccn3)n2n1
CCN1CCN(c2ccc(C(=O)NCCCn3ccnc3C(C)C)cn2)CC1
COc1cccc(-c2ncc3c(n2)OCCN(Cc2ccc(F)cc2F)C3=O)c1OC
CCN(CC)CC[C@H]1CN(C(=O)c2ccc(N(C)C)cc2)CC[C@H]1CC(=O)O
Fc1ccc(Cc2nc3nccc(-c4ccco4)n3n2)cc1
Cc1cccn2c(CC(=O)NCC3CCN(c4cnn(C)c(=O)c4)C3)cnc12 (stereo not given)
CN(CCNC(=O)CCc1cc2ccccc2[nH]c1=O)C1CCCCC1
c1cc(-c2nc3ccncc3[nH]2)ccn1
Cc1ccc(NC(=O)Cn2cccc2-c2nc(-c3ccc4c(c3)OCO4)no2)cc1Cl
O=C1c2cnc(-c3ccc(Cl)cc3)nc2OCCN1Cc1ccccc1
CSc1ccc(CNC(=O)c2cc3c(N4CCCC4)nc(C)cn3n2)cc1
O=C(NCCC1CCN(C(=O)Nc2cc(F)ccc2F)CC1)c1cc(F)ccc1F
CC1(NC(=O)C2CC2)CN(c2ccc(OC(F)(F)F)cc2)C1
CN(C)c1ccc(NC(=O)COc2ccc(-c3nnc4n3CCCC4)cc2)cc1
O=C(Cn1nc(-c2ccccc2)n(-c2ccccc2)c1=O)N1C[C@@H]2C[C@H]1CN2
CCn1c(CN(C)C)nnc1C1CCN(Cc2ccc(-n3ccnc3)cc2)CC1
O=C1NCCCCCCN(Cc2ccc3c(c2)CCO3)[C@H]2CCC[C@@H]12
COc1ccc(-c2cc(N3CCC(NC(=O)c4cccc(C)c4)CC3)n[nH]2)cc1
CCCS(=O)(=O)N1CCCC(Cn2c(C)nc3cccnc32)C1 (stereo not given)
Cc1ccccc1CNC(=O)c1ccc2c(c1)N(C)C1CCCCN1C2=O (stereo not given)
CCOc1cccc(CNC(=O)c2cc3n(n2)CC(c2ccc(Cl)cc2)OC3)c1 (stereo not given)
CCC(C)NC(=O)Cc1csc2nc(C)c(-c3cc(C)n(-c4ccc(C(C)C)cc4)n3)c(=O)n12 (stereo not given)
Cn1ccc(Nc2cc3c(cn2)CN(CCc2ccccc2)CCN3)n1
O=C([C@H]1C[C@H](Oc2cccnc2)CN1C(=O)CCCc1ccccc1)N1CCOCC1
CCN1c2cc(C(=O)Nc3ccccc3)ccc2C(=O)N2CCCC21 (stereo not given)
Cc1ccc(CNC(=O)N2CCN(C(=O)N3CC4CC(C3)[C@H]3CCCC(=O)N3C4)CC2)cc1 (stereo not given in full)
COc1ccc(C(=O)N2CCC(N3CC(OC)C34CCOCC4)CC2)c(OC)c1 (stereo not given)
Cc1ncoc1C(=O)N1CCCn2ccnc2C1c1ccccc1 (stereo not given)
COc1cccc(CC(=O)NCCc2noc(-c3cccnc3)n2)c1
